# From ChEMBL document CHEMBL2218924, “A broad activity screen in support of a chemogenomic map for kinase signalling research and drug discovery” (Biochem J, 2013)
# Columns and labels:
# [1] = target: T1, Ephrin type-A receptor 3 (Homo sapiens) (UniProt P29320); conditions: at 10 µM
# T1 sequence (whole entry): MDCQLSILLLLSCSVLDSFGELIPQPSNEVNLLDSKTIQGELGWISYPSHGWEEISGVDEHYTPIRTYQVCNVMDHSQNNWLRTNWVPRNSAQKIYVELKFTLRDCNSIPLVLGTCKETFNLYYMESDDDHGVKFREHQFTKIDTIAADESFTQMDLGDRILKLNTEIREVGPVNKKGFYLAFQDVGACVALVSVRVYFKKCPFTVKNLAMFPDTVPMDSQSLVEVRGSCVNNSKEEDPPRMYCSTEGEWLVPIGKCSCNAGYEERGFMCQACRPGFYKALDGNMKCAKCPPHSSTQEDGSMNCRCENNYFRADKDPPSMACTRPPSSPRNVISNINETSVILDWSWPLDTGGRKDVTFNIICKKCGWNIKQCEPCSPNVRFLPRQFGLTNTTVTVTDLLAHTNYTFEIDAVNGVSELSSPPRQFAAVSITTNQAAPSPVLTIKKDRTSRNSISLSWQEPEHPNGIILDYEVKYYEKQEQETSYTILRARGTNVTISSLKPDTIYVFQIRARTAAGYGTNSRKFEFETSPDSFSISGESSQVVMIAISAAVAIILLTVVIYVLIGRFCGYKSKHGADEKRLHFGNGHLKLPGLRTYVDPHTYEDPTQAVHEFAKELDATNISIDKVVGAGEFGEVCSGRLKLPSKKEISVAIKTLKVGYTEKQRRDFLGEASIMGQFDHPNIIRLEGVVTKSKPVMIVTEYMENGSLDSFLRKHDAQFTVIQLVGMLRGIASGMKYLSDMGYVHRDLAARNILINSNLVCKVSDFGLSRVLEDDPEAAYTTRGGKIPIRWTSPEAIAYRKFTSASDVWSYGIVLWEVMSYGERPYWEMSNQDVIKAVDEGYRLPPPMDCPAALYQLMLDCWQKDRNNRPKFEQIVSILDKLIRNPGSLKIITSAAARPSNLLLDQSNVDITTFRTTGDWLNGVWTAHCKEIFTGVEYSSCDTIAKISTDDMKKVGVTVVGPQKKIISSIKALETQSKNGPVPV
# [2] = target: T2, Ephrin type-A receptor 8 (Homo sapiens) (UniProt P29322); conditions: at 1 µM
# T2 sequence (whole entry): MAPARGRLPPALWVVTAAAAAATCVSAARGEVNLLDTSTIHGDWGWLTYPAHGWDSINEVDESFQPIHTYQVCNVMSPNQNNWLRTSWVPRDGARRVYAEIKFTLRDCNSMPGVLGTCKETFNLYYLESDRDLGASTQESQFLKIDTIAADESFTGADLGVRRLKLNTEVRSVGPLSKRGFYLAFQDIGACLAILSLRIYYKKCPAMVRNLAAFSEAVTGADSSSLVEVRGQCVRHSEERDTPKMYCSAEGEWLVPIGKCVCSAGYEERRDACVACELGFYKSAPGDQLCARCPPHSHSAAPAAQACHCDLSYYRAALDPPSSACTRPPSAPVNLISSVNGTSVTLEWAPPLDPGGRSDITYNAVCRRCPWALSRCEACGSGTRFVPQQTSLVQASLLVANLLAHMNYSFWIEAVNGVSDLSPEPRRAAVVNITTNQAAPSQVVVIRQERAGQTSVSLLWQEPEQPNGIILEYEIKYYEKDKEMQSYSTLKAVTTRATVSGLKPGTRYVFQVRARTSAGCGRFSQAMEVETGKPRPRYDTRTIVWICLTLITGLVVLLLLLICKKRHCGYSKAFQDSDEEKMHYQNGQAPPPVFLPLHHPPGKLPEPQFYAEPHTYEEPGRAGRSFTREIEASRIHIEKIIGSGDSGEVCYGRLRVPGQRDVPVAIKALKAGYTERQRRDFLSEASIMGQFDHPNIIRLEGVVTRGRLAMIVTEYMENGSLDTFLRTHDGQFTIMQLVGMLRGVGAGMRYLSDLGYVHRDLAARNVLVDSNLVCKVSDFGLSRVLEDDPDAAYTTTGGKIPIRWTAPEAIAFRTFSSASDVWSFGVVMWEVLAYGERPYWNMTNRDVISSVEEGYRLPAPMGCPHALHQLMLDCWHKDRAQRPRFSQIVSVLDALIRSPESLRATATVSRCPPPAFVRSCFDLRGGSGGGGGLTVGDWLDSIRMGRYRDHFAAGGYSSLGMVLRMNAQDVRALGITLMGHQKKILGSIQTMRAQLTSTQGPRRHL
# [3] = target: T2, Ephrin type-A receptor 8 (Homo sapiens); conditions: at 10 µM
# [4] = target: T3, Ephrin type-B receptor 1 (Homo sapiens) (UniProt P54762); conditions: at 10 µM
# T3 sequence (whole entry): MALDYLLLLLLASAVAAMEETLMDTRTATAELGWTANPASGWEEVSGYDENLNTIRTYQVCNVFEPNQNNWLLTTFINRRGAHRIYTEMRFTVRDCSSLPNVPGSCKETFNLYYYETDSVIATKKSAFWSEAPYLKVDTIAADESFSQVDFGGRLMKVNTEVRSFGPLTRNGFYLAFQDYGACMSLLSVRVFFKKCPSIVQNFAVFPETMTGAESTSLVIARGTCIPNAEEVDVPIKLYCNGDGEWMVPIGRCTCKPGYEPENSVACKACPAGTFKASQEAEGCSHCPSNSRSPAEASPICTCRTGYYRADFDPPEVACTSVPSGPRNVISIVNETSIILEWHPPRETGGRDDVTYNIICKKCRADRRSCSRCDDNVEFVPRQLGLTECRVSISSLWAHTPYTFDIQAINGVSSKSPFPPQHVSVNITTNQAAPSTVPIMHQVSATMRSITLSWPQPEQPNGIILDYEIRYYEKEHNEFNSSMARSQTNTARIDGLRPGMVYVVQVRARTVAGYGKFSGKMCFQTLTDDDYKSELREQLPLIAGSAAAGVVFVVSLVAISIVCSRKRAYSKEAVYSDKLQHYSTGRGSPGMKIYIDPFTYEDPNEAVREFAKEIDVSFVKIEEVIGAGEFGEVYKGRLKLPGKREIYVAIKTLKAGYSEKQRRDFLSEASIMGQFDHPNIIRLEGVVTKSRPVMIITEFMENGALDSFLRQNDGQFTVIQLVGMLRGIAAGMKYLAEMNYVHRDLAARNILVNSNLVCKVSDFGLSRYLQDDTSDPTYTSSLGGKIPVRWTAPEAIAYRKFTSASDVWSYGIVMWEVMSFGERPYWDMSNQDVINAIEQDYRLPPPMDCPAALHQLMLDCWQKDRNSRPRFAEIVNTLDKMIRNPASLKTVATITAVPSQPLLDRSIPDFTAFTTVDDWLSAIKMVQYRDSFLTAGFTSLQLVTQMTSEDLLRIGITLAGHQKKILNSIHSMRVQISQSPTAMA
# [5] = target: Focal adhesion kinase 1 (Homo sapiens) (UniProt Q05397); conditions: at 1 µM
# Chain of Focal adhesion kinase 1 (Homo sapiens) (Q05397 2-1052 limits assumed): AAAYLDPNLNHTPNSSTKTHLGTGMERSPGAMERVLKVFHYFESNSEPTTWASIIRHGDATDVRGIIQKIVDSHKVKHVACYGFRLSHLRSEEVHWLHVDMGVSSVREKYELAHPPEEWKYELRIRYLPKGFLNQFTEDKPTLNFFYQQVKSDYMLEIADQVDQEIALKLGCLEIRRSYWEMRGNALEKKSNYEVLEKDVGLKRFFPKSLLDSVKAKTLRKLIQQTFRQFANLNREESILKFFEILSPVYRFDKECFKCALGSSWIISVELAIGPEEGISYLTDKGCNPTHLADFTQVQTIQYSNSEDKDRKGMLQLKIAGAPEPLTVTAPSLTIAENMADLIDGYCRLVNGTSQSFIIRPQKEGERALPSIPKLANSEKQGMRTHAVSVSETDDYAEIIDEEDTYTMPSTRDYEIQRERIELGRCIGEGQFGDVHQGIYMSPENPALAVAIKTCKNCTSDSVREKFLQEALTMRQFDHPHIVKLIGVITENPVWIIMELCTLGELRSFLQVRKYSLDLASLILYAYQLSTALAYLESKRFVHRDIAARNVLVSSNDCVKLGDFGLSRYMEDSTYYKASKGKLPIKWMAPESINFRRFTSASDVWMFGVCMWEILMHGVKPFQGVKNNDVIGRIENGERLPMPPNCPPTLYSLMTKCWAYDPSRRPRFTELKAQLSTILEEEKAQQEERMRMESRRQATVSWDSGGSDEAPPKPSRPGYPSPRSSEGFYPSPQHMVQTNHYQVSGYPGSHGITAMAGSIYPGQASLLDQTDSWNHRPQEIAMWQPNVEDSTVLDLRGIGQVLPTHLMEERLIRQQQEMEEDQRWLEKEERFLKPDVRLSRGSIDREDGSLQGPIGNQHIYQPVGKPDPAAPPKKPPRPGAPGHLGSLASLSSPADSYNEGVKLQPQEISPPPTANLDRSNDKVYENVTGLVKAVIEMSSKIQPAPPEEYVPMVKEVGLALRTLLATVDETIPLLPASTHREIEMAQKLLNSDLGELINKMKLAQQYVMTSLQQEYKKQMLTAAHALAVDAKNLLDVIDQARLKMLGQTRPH
# [6] = target: T4, Ephrin type-B receptor 2 (Homo sapiens) (UniProt P29323); conditions: at 10 µM
# T4 sequence (whole entry): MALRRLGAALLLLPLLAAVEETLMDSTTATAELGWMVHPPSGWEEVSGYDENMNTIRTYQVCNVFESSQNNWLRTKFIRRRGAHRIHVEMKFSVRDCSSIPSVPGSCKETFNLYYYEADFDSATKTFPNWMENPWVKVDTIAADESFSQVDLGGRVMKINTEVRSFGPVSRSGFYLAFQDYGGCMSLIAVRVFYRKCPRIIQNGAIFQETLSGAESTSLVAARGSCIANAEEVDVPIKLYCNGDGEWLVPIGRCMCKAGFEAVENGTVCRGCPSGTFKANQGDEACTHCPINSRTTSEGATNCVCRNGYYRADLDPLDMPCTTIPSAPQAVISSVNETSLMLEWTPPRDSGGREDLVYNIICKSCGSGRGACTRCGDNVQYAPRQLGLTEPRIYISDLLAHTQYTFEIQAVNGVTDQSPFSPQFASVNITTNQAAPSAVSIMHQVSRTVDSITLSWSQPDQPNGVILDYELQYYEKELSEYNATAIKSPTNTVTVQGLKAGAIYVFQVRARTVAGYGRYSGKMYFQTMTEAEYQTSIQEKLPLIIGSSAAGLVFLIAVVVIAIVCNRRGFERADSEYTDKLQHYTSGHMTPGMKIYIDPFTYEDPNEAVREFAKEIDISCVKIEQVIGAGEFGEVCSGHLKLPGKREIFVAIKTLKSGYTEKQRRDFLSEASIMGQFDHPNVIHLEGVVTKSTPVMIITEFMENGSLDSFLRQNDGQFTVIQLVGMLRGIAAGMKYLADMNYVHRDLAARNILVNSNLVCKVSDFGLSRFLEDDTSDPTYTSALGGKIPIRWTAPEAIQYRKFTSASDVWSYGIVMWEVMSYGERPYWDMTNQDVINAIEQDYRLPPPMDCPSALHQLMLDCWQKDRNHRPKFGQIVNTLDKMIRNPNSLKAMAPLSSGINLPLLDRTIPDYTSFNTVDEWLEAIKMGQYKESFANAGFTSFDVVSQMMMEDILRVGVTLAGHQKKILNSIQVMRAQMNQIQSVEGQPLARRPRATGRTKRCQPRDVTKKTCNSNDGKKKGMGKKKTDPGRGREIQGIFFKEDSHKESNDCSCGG
# [7] = target: T5, Ephrin type-B receptor 3 (Homo sapiens) (UniProt P54753); conditions: at 1 µM
# T5 sequence (whole entry): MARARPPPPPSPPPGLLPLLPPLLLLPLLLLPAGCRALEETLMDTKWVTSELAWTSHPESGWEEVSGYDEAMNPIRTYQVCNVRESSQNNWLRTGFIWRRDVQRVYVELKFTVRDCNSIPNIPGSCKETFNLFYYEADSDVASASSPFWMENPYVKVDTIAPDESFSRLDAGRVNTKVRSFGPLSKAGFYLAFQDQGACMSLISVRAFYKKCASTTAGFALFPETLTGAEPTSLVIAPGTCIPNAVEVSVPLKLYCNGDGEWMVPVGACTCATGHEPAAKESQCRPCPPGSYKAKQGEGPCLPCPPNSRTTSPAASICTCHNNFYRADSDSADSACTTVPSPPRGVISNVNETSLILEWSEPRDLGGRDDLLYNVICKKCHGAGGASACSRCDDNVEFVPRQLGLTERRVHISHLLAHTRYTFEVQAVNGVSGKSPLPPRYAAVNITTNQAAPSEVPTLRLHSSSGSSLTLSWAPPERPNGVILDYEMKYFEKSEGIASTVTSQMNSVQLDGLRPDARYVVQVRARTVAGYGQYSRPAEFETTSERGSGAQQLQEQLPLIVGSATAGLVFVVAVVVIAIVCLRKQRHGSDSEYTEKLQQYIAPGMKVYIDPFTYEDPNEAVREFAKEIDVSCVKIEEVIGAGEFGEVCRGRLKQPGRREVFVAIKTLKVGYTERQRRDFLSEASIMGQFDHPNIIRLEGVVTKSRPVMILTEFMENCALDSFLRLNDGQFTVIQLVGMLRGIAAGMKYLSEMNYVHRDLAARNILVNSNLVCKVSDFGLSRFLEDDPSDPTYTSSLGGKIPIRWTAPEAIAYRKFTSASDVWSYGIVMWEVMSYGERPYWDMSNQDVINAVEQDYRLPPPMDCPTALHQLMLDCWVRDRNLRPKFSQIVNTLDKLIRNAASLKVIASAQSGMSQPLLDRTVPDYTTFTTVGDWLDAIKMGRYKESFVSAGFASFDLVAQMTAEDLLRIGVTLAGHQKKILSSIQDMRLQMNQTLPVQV
# [8] = target: T5, Ephrin type-B receptor 3 (Homo sapiens); conditions: at 10 µM
# [9] = target: T6, Ephrin type-B receptor 4 (Homo sapiens) (UniProt P54760); conditions: at 1 µM
# T6 sequence (whole entry): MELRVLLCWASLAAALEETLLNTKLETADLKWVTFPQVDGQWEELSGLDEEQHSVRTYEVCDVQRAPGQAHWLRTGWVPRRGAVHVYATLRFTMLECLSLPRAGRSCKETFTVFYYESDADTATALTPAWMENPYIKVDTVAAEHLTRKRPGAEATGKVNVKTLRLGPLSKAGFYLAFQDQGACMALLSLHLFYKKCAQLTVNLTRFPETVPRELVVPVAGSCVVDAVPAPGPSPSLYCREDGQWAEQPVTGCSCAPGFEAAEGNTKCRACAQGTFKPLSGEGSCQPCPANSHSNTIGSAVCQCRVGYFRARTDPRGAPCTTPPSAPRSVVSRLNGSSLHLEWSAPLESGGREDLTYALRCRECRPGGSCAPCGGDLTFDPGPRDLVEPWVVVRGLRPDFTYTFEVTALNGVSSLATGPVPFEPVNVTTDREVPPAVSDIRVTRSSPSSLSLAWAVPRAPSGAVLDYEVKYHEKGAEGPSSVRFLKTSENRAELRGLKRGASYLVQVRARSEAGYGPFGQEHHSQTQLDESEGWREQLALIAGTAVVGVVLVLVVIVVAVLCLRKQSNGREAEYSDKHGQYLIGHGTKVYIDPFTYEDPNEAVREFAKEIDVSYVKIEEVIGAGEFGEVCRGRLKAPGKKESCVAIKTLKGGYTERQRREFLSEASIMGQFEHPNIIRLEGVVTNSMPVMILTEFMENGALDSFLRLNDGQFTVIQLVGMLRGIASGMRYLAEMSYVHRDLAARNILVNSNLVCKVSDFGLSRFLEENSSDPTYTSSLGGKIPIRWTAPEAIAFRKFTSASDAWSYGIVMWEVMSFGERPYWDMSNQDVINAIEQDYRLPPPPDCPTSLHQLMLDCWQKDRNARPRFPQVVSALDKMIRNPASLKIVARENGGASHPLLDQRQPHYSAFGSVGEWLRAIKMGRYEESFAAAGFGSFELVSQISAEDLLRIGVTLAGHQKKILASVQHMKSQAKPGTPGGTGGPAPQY
# [10] = target: T6, Ephrin type-B receptor 4 (Homo sapiens); conditions: at 10 µM
compound,measurement,setting,value
CC(C)(C)c1nc2c3ccc(F)cc3c3c(=O)[nH]ccc3c2[nH]1,residual activity,[1],72%
same,residual activity,[2],103%
same,residual activity,[3],103%
same,residual activity,[4],99%
same,residual activity,[5],51%
CN([C@@H](Cc1ccc(OS(=O)(=O)c2cccc3cnccc23)cc1)C(=O)N1CCN(c2ccccc2)CC1)S(=O)(=O)c1cccc2cnccc12,residual activity,[6],131%
same,residual activity,[7],116% (inactive)
same,residual activity,[5],119%
O=C(Nc1ccc(Cl)cc1)c1ccccc1NCc1ccncc1,residual activity,[8],125%
same,residual activity,[9],117%
same,residual activity,[10],131%
same,residual activity,[5],143%
